Measurements published in PubChem BioAssay AID1159580 (chemical genetic matrix, 2015).
Where “and” joins values, the source holds several entries; their conditions need not be identical. Equal values may be shown once. Out of some 5,500 compounds screened, about 2,000 (36%) were called active. Another 18% or so got no clear call; they are omitted. The list shows a part of the results. A number with no mark means an inactive call. Cut-off read from the data, not from the text of the source: active = normalized growth mostly below about 0.91 (no sharp cut-off); inconclusive = no clear call, values can overlap the other calls; inactive = mostly above about 0.92.

Assay: chemical genetic growth profiling, strain panel (AID 1159580);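 note: tested at 20 µM; growth read once vehicle control cultures reached saturation at 30 °C; 1 = growth at the plate median or of vehicle wells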
Conditions: S. cerevisiae deletion strains, growth OD

Which results are given for `CC1=CC(=O)C2C(C)(C)CCC[C@]2(C)[C@@]1(O)CCc1ccoc1` (some centres not stated)?
normalized growth (locus YAL021C, strain ccr4, stronger effect = lower value): 0.986; normalized growth (locus YAL026C, strain drs2, stronger effect = lower value): 1; normalized growth (locus YAL030W, strain snc1, stronger effect = lower value): 0.984; normalized growth (locus YBL061C, strain skt5, stronger effect = lower value): 1.02; normalized growth (locus YBR009C, strain hhf1, stronger effect = lower value): 0.999; normalized growth (locus YBR021W, strain FUR4, stronger effect = lower value): 1.04; normalized growth (locus YBR023C, strain chs3, stronger effect = lower value): 0.982; normalized growth (locus YBR171W, strain sec66, stronger effect = lower value): 0.984; normalized growth (locus YBR229C, strain ROT2, stronger effect = lower value): 1.01; normalized growth (locus YBR231C, strain swc5, stronger effect = lower value): 1.03; normalized growth (locus YBR279W, strain paf1, stronger effect = lower value): 0.975; normalized growth (locus YCL011C, strain gbp2, stronger effect = lower value): 0.996; normalized growth (locus YCL016C, strain dcc1, stronger effect = lower value): 0.989; normalized growth (locus YCL029C, strain bik1, stronger effect = lower value): 0.997; normalized growth (locus YCL061C, strain MRC1, stronger effect = lower value): 1; normalized growth (locus YCL069W, strain vba3, stronger effect = lower value): 1.01; normalized growth (locus YCR088W, strain abp1, stronger effect = lower value): 0.992; normalized growth (locus YDL005C, strain med2, stronger effect = lower value): 0.988; normalized growth (locus YDL035C, strain GPR1, stronger effect = lower value): 1.03; normalized growth (locus YDL040C, strain nat1, stronger effect = lower value): 0.998; normalized growth (locus YDL074C, strain BRE1, stronger effect = lower value): 0.995; normalized growth (locus YDL101C, strain DUN1, stronger effect = lower value): 0.998; normalized growth (locus YDL185W, strain tfp1, stronger effect = lower value): 0.955; normalized growth (locus YDL192W, strain arf1, stronger effect = lower value): 0.998; normalized growth (locus YDR001C, strain nth1, stronger effect = lower value): 1.01; normalized growth (locus YDR069C, strain doa4, stronger effect = lower value): 0.994; normalized growth (locus YDR101C, strain arx1, stronger effect = lower value): 1.01; normalized growth (locus YDR137W, strain rgp1, stronger effect = lower value): 0.825 (active); normalized growth (locus YDR150W, strain NUM1, stronger effect = lower value): 0.988; normalized growth (locus YDR159W, strain sac3, stronger effect = lower value): 1.02; normalized growth (locus YDR162C, strain NBP2, stronger effect = lower value): 1; normalized growth (locus YDR195W, strain ref2): 1.08; normalized growth (locus YDR297W, strain sur2, stronger effect = lower value): 0.991; normalized growth (locus YDR318W, strain mcm21, stronger effect = lower value): 0.997; normalized growth (locus YDR334W, strain swr1, stronger effect = lower value): 1.01; normalized growth (locus YDR335W, strain msn5, stronger effect = lower value): 0.958; normalized growth (locus YDR388W, stronger effect = lower value): 0.999; normalized growth (locus YDR392W, strain spt3, stronger effect = lower value): 0.628 (active); normalized growth (locus YDR502C, strain sam2, stronger effect = lower value): 0.98; normalized growth (locus YEL003W, strain gim4, stronger effect = lower value): 1.02; normalized growth (locus YEL037C, strain rad23, stronger effect = lower value): 1; normalized growth (locus YEL061C, strain CIN8 (second series), stronger effect = lower value): 0.995; normalized growth (locus YEL061C, strain CIN8, stronger effect = lower value): 1; normalized growth (locus YER015W, strain faa2, stronger effect = lower value): 0.99; normalized growth (locus YER016W, strain bim1, stronger effect = lower value): 0.994; normalized growth (locus YER110C, stronger effect = lower value): 0.987; normalized growth (locus YER111C, strain swi4, stronger effect = lower value): 0.999; normalized growth (locus YER155C, strain BEM2 (second series), stronger effect = lower value): 1.03; normalized growth (locus YER155C, strain BEM2, stronger effect = lower value): 0.989; normalized growth (locus YER167W, strain BCK2, stronger effect = lower value): 0.989; normalized growth (locus YFR010W, strain ubp6, stronger effect = lower value): 1.04; normalized growth (locus YGL078C, strain dbp3, stronger effect = lower value): 0.966; normalized growth (locus YGL086W, strain mad1, stronger effect = lower value): 0.995; normalized growth (locus YGL167C, strain pmr1, stronger effect = lower value): 0.987; normalized growth (locus YGL173C, strain kem1, stronger effect = lower value): 1.01; normalized growth (locus YGL227W, strain vid30, stronger effect = lower value): 0.991; normalized growth (locus YGL240W, strain doc1, stronger effect = lower value): 1.01; normalized growth (locus YGL248W, strain PDE1, stronger effect = lower value): 1.03; normalized growth (locus YGL253W, strain hxk2, stronger effect = lower value): 1.03; normalized growth (locus YGR078C, strain PAC10, stronger effect = lower value): 1.01; normalized growth (locus YGR135W, strain pre9, stronger effect = lower value): 0.941; normalized growth (locus YGR252W, strain gcn5, stronger effect = lower value): 1.08; normalized growth (locus YHR013C, strain ard1, stronger effect = lower value): 0.98; normalized growth (locus YHR027C, strain rpn1, stronger effect = lower value): 0.99; normalized growth (locus YHR030C, strain SLT2, stronger effect = lower value): 1.05; normalized growth (locus YHR079C, strain IRE1 (second series), stronger effect = lower value): 0.972; normalized growth (locus YHR079C, strain IRE1, stronger effect = lower value): 1.04; normalized growth (locus YHR094C, strain hxt1, stronger effect = lower value): 0.973; normalized growth (locus YHR129C, strain ARP1, stronger effect = lower value): 0.989; normalized growth (locus YHR142W, strain chs7, stronger effect = lower value): 0.96; normalized growth (locus YHR200W, strain rpn10, stronger effect = lower value): 1; normalized growth (locus YIL066C, strain RNR3, stronger effect = lower value): 0.998; normalized growth (locus YIL073C, strain SPO22, stronger effect = lower value): 1.02; normalized growth (locus YIL125W, strain kgd1, stronger effect = lower value): 0.98; normalized growth (locus YIR030C, strain dcg1, stronger effect = lower value): 0.976; normalized growth (locus YJL092W, strain hpr5, stronger effect = lower value): 1; normalized growth (locus YJL095W, strain BCK1 (second series), stronger effect = lower value): 0.995; normalized growth (locus YJL095W, strain BCK1, stronger effect = lower value): 1.02 and 1.03; normalized growth (locus YJL115W, strain asf1, stronger effect = lower value): 0.982; normalized growth (locus YJL129C, strain trk1, stronger effect = lower value): 0.945; normalized growth (locus YJL134W, strain LCB3, stronger effect = lower value): 0.99; normalized growth (locus YJL154C, strain vps35, stronger effect = lower value): 1; normalized growth (locus YJL164C, strain tpk1, stronger effect = lower value): 0.955; normalized growth (locus YJL166W, strain qcr8, stronger effect = lower value): 0.995; normalized growth (locus YJL168C, strain set2, stronger effect = lower value): 0.983; normalized growth (locus YJL187C, strain SWE1 (second series), stronger effect = lower value): 1; normalized growth (locus YJL187C, strain SWE1, stronger effect = lower value): 0.992; normalized growth (locus YJR043C, strain POL32, stronger effect = lower value): 1.08; normalized growth (locus YJR066W, strain TOR1, stronger effect = lower value): 0.973; normalized growth (locus YJR075W, strain HOC1, stronger effect = lower value): 0.994; normalized growth (locus YKL009W, strain mrt4, stronger effect = lower value): 0.981; normalized growth (locus YKL068W, stronger effect = lower value): 0.968; normalized growth (locus YKL085W, strain MDH1 (second series), stronger effect = lower value): 0.974; normalized growth (locus YKL085W, strain MDH1, stronger effect = lower value): 0.974; normalized growth (locus YKL160W, strain elf1, stronger effect = lower value): 0.975; normalized growth (locus YKL190W, strain CNB1, stronger effect = lower value): 0.986; normalized growth (locus YKR001C, strain vps1, stronger effect = lower value): 1.04; normalized growth (locus YKR026C, strain gcn3, stronger effect = lower value): 1; normalized growth (locus YKR091W, strain srl3, stronger effect = lower value): 0.991; normalized growth (locus YLL001W, strain dnm1, stronger effect = lower value): 0.964; normalized growth (locus YLL026W, stronger effect = lower value): 0.994; normalized growth (locus YLL041C, strain sdh2, stronger effect = lower value): 0.999; normalized growth (locus YLR027C, strain aat2, stronger effect = lower value): 0.984; normalized growth (locus YLR039C, strain RIC1, stronger effect = lower value): 1; normalized growth (locus YLR058C, strain SHM2, stronger effect = lower value): 1.02; normalized growth (locus YLR102C, strain apc9, stronger effect = lower value): 0.979; normalized growth (locus YLR113W, strain HOG1, stronger effect = lower value): 1.02; normalized growth (locus YLR221C, strain rsa3, stronger effect = lower value): 1.02; normalized growth (locus YLR258W, strain gsy2, stronger effect = lower value): 0.996; normalized growth (locus YLR262C, strain YPT6 (second series), stronger effect = lower value): 0.835 (active); normalized growth (locus YLR268W, strain sec22, stronger effect = lower value): 1; normalized growth (locus YLR320W, strain mms22, stronger effect = lower value): 1; normalized growth (locus YLR342W, strain FKS1, stronger effect = lower value): 0.99; normalized growth (locus YLR357W, strain rsc2, stronger effect = lower value): 1.04; normalized growth (locus YLR370C, strain arc18, stronger effect = lower value): 0.996; normalized growth (locus YLR371W, strain rom2, stronger effect = lower value): 0.983; normalized growth (locus YLR384C, strain iki3, stronger effect = lower value): 0.982; normalized growth (locus YLR418C, strain cdc73, stronger effect = lower value): 0.995; normalized growth (locus YML016C, strain PPZ1, stronger effect = lower value): 0.998; normalized growth (locus YML032C, strain rad52, stronger effect = lower value): 0.983; normalized growth (locus YML120C, strain ndi1, stronger effect = lower value): 0.954; normalized growth (locus YML124C, strain tub3, stronger effect = lower value): 0.993; normalized growth (locus YMR058W, strain fet3, stronger effect = lower value): 1; normalized growth (locus YMR078C, strain ctf18, stronger effect = lower value): 0.974; normalized growth (locus YMR125W, strain sto1, stronger effect = lower value): 0.959; normalized growth (locus YMR129W, stronger effect = lower value): 0.981; normalized growth (locus YMR205C, strain PFK2, stronger effect = lower value): 0.922; normalized growth (locus YMR223W, strain ubp8, stronger effect = lower value): 0.972; normalized growth (locus YMR231W, strain pep5, stronger effect = lower value): 0.998; normalized growth (locus YMR307W, strain GAS1, stronger effect = lower value): 1.13; normalized growth (locus YNL067W, strain RPL9B, stronger effect = lower value): 1; normalized growth (locus YNL071W, strain lat1, stronger effect = lower value): 0.902 (active); normalized growth (locus YNL183C, strain NPR1, stronger effect = lower value): 0.975; normalized growth (locus YNL209W, strain ssb2, stronger effect = lower value): 0.987; normalized growth (locus YNL233W, strain BNI4, stronger effect = lower value): 1.03; normalized growth (locus YNL248C, strain rpa49, stronger effect = lower value): 0.998; normalized growth (locus YNL250W, strain rad50, stronger effect = lower value): 0.927; normalized growth (locus YNL271C, strain bni1, stronger effect = lower value): 0.955; normalized growth (locus YNL298W, strain CLA4, stronger effect = lower value): 0.996; normalized growth (locus YNL307C, strain MCK1, stronger effect = lower value): 0.986; normalized growth (locus YNL322C, strain KRE1 (second series), stronger effect = lower value): 0.998; normalized growth (locus YNR049C, strain mso1, stronger effect = lower value): 1; normalized growth (locus YNR052C, strain pop2, stronger effect = lower value): 0.979; normalized growth (locus YOL006C, strain TOP1, stronger effect = lower value): 1.15; normalized growth (locus YOL012C, strain htz1): 1.06; normalized growth (locus YOL147C, strain pex11, stronger effect = lower value): 0.976; normalized growth (locus YOR001W, strain rrp6, stronger effect = lower value): 1.06; normalized growth (locus YOR061W, strain CKA2, stronger effect = lower value): 0.993; normalized growth (locus YOR069W, strain VPS5, stronger effect = lower value): 0.99; normalized growth (locus YOR070C, strain gyp1, stronger effect = lower value): 0.99; normalized growth (locus YOR080W, strain dia2, stronger effect = lower value): 1; normalized growth (locus YOR083W, strain WHI5, stronger effect = lower value): 1.01; normalized growth (locus YOR106W, strain vam3, stronger effect = lower value): 1; normalized growth (locus YOR136W, strain idh2, stronger effect = lower value): 0.986; normalized growth (locus YOR144C, strain elg1, stronger effect = lower value): 0.986; normalized growth (locus YOR184W, strain ser1, stronger effect = lower value): 1.01; normalized growth (locus YOR231W, strain MKK1, stronger effect = lower value): 1.03; normalized growth (locus YOR265W, strain rbl2, stronger effect = lower value): 1.02; normalized growth (locus YOR270C, strain vph1, stronger effect = lower value): 0.862; normalized growth (locus YOR290C, strain snf2, stronger effect = lower value): 0.959; normalized growth (locus YOR316C, strain cot1, stronger effect = lower value): 0.993; normalized growth (locus YPL051W, strain arl3, stronger effect = lower value): 0.959; normalized growth (locus YPL078C, strain atp4, stronger effect = lower value): 0.966; normalized growth (locus YPL106C, strain sse1, stronger effect = lower value): 1.02; normalized growth (locus YPL240C, strain hsp82, stronger effect = lower value): 1; normalized growth (locus YPL241C, strain CIN2, stronger effect = lower value): 0.985; normalized growth (locus YPL256C, strain CLN2, stronger effect = lower value): 1.01; normalized growth (locus YPR119W, strain clb2, stronger effect = lower value): 0.969; normalized growth (locus YPR141C, strain kar3, stronger effect = lower value): 0.962; normalized growth (locus YPR163C, strain tif3, stronger effect = lower value): 0.977; normalized growth (locus YPR167C, strain met16, stronger effect = lower value): 0.972; normalized growth (strain wtn01, stronger effect = lower value): 1.01
